{
  "source": "PubChem BioAssay (NCI)",
  "note": "Several values for one entry are separate records, joined by “and”; a condition that tells them apart may be missing. Equal values may be shown once. The panel holds about 83,000 compounds, 20% with a hit somewhere; the sample as a whole holds those more often.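 Results are percent growth after 48 hours of single-concentration exposure. 100 means growth as in untreated cells, lower positive values show inhibition; negative values down to -100 show cell death.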 Values without a mark were called inactive. Activity calls are given as the source filed them.",
  "data": [
    {"test_system": "COLO 205 colon", "assay": "NCI-60 one-dose screen, 48 h (100 = growth as untreated, 0 = no growth, -100 = all killed)", "conditions": "0.01 µM", "method": "(§1) Cells are grown in 96 well plates and exposed to the test compound for 48 hours. Compounds are tested at a single concentration, which is 10^-5 M for most compounds. The reported endpoint is percent growth (GI% or GIPRCNT), where numbers from 0 - 100% represent growth inhibition, and numbers from -100% - 0 represent cell death. For example, a value of 40 represents 60% growth inhibition. A value of 0 means no net growth occurred over the course of the experiment. A value of -40 indicates 40% of cells at the beginning of the experiment died by the end of the experiment. A value of -100 means all cells are dead at the end of the experiment.\n(§2) NCI-60 Human Tumor Cell Lines Screen was performed using the standard one-dose NCI protocol, which is described in more detail at https://dtp.cancer.gov/discovery_development/nci-60/default.htm.\n(§3) Compounds with GIPRCNT values below 10 were considered active. Activity score was based on GIPRCNT using the following formula: […]\n(§4) Score is 0 for GIPRCNT values of 100 or above, 50 for GIPRCNT values of 0, and 100 for GIPRCNT values of -100.", "units": {"growth": "%"}, "values": [
      {"smiles": "CC(=O)O[C@H]1C(=O)[C@@]2(C)[C@H]([C@H](OC(=O)c3ccccc3)[C@]3(O)C[C@H](OC(=O)[C@H](O)[C@@H](NC(=O)c4ccccc4)c4ccccc4)C(C)=C1C3(C)C)[C@]1(OC(C)=O)CO[C@@H]1C[C@@H]2O", "growth": 13.4}
    ]},
    {"test_system": "COLO 205 colon", "assay": "NCI-60 one-dose screen, 48 h (100 = growth as untreated, 0 = no growth, -100 = all killed)", "conditions": "2.5 µM", "method": "as §1, §2, §3, §4", "values": [
      {"smiles": "CC(=O)O[C@H]1C(=O)[C@@]2(C)[C@H]([C@H](OC(=O)c3ccccc3)[C@]3(O)C[C@H](OC(=O)[C@H](O)[C@@H](NC(=O)c4ccccc4)c4ccccc4)C(C)=C1C3(C)C)[C@]1(OC(C)=O)CO[C@@H]1C[C@@H]2O", "growth": "-54.6% (active)"}
    ]},
    {"test_system": "COLO 205 colon", "assay": "NCI-60 one-dose screen, 48 h (100 = growth as untreated, 0 = no growth, -100 = all killed)", "conditions": "5 µM", "method": "as §1, §2, §3, §4", "values": [
      {"smiles": "CC(=O)O[C@H]1C(=O)[C@@]2(C)[C@H]([C@H](OC(=O)c3ccccc3)[C@]3(O)C[C@H](OC(=O)[C@H](O)[C@@H](NC(=O)c4ccccc4)c4ccccc4)C(C)=C1C3(C)C)[C@]1(OC(C)=O)CO[C@@H]1C[C@@H]2O", "growth": "-47.9% (active)"}
    ]},
    {"test_system": "COLO 205 colon", "assay": "NCI-60 one-dose screen, 48 h (100 = growth as untreated, 0 = no growth, -100 = all killed)", "conditions": "10 µM", "method": "as §1, §2, §3, §4", "values": [
      {"smiles": "Cc1cc(C)c(N2C(=O)CC(Sc3ccccc3N)C2=O)c(C)c1", "note": "(stereo not given)", "growth": "84.8%"},
      {"smiles": "S=P(N1CC1)(N1CC1)N1CC1", "growth": "106% and 121%"},
      {"smiles": "CC1CCC2(C(=O)O)CCC3(C)C(=CCC4C5(C)CC(O)C(O)C(C)(CO)C5C(O)CC43C)C2C1C", "note": "(stereo not given)", "growth": "112%"},
      {"smiles": "C=C1N(C)c2ccc(Cl)cc2C1(C)C", "growth": "23.7%"},
      {"smiles": "Cn1ncc2cc3c(Nc4ccc(Cl)cc4)cccc3nc21", "growth": "96.1%"},
      {"smiles": "O=[N+]([O-])c1cc(S(=O)(=O)Nc2ccccc2)ccc1Cl", "growth": "119%"},
      {"smiles": "CN(CC(=O)O)c1ccc(/C=C/c2ccnc3ccccc23)cc1", "growth": "91.2%"},
      {"smiles": "CC(=O)O[C@H]1C(=O)[C@@]2(C)[C@H]([C@H](OC(=O)c3ccccc3)[C@]3(O)C[C@H](OC(=O)[C@H](O)[C@@H](NC(=O)c4ccccc4)c4ccccc4)C(C)=C1C3(C)C)[C@]1(OC(C)=O)CO[C@@H]1C[C@@H]2O", "growth": "9.93% (active) and -37.3% (active)"},
      {"smiles": "O=C(CNS(=O)(=O)Cc1ccccc1)NNc1ccccc1", "growth": "75.2%"},
      {"smiles": "O=C1C(Cl)=C(Cl)C(Cl)(Cl)C(Cl)C1(Cl)Cl", "note": "(stereo not given)", "growth": "105%"},
      {"smiles": "O=C1c2ccccc2CCC1(Br)Br", "growth": "-68.2% (active)"},
      {"smiles": "CN(C)CCNc1cccc2sc3ccc(O)cc3c(=O)c12", "growth": "34.9%"},
      {"smiles": "CCC(=O)Oc1ccc(/C=N/NC(N)=S)nc1", "growth": "79.5%"},
      {"smiles": "COc1ccc(C(C#N)=C2C=CC(=NO)C=C2)cc1", "growth": "127%"},
      {"smiles": "NCc1c(O)ccc2ccccc12", "growth": "105%"},
      {"smiles": "Cc1c(-c2ccccc2)[nH]c2ccccc12", "growth": "115%"},
      {"smiles": "S=C1SCN(CCc2ccccc2)CN1CCc1ccccc1", "growth": "99.2%"},
      {"smiles": "O=C(O)c1ccccc1.[Ag]", "growth": "25.8%"},
      {"smiles": "CCOC(=O)[C@]1(Br)CC[C@@]1(Br)C(=O)OCC", "growth": "116%"},
      {"smiles": "O=Nc1ccc(Nc2ccccc2)cc1", "growth": "105%"},
      {"smiles": "Cc1cc(O)c2c(c1O)C(=O)C13C(=C2O)C(=O)C2C(O)C1C1C(O)C3C(=O)C3=C(O)c4c(O)cc(C)c(O)c4C(=O)C321", "note": "(stereo not given)", "growth": "-30.4% (active)"},
      {"smiles": "COc1ccc(N)c2c1C(=O)c1ccccc1C2=O", "growth": "111%"},
      {"smiles": "O=c1[nH]cc(/C=N\\Nc2ccccc2)c(=O)[nH]1", "growth": "67.9%"},
      {"smiles": "Cn1c2nc3ccccc3c-2nc2ccccc21", "growth": "86.7% and 83.9%"},
      {"smiles": "Nc1nc(N)c2cc(Sc3ccc4ccccc4c3)ccc2n1", "growth": "-71.6% (active)"},
      {"smiles": "O=C1C=CC(=O)N1c1ccc(N2C(=O)C=CC2=O)cc1", "growth": "95.2%"},
      {"smiles": "CN(C)c1ccc(/C=C/c2ccnc3ccccc23)cc1N", "growth": "62.9%"},
      {"smiles": "Cc1cc(N=C2C=CC(=[N+](C)C)C=C2)c(N)cc1N", "growth": "95.8%"},
      {"smiles": "O=S(=O)(c1cc(Cl)ccc1O)c1cc(Cl)ccc1O", "growth": "105%"},
      {"smiles": "COc1ccc2c(c1)[nH]c1c(/C=C/c3ccccc3)nccc12", "growth": "14.4%"},
      {"smiles": "N#CC(=C1C=CC(=NO)C=C1)c1ccccc1", "growth": "30.4%"},
      {"smiles": "COc1cc(N)ccc1Nc1c2ccccc2nc2ccccc12", "growth": "12.4%"},
      {"smiles": "COc1ccc2oc(-c3ccc(Cl)cc3)c(N3CCN(C)CC3)c2c1", "growth": "-72.5% (active)"},
      {"smiles": "N#C/C(=C/N1C(=O)/C(=C/c2ccc([N+](=O)[O-])cc2)SC1=S)c1nc2ccccc2s1", "growth": "90.3%"},
      {"smiles": "COc1cccc(C(c2cc3c(cc2O)OCO3)N2CCOCC2)c1OC", "note": "(stereo not given)", "growth": "111%"},
      {"smiles": "O=C1c2cccc3cc([N+](=O)[O-])cc(c23)C(=O)N1CCN1CCCC1", "growth": "-13.8% (active)"}
    ]},
    {"test_system": "COLO 205 colon", "assay": "NCI-60 one-dose screen, 48 h (100 = growth as untreated, 0 = no growth, -100 = all killed)", "conditions": "100 µM", "method": "as §1, §2, §3, §4", "units": {"growth": "%"}, "values": [
      {"smiles": "S=P(N1CC1)(N1CC1)N1CC1", "growth": 78.6}
    ]}
  ]
}
